From PubChem BioAssay
Only some compounds are listed: those with a hit (about 19% of all), similar ones and a draw of the others.
HT1080 IDH1KD tx: kills HT-1080 cells with IDH1 knockdown; HT-1080 IDH1 knockdown viability, ATP luminescence, 48 h; Potency, µM (series often up to 46.1 µM), without a hit: at the top dose activity, negative = toxicity, usual class: cytotoxic; 2% of 360,000 active;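 note: 0% = DMSO wells and -100% = cell-free medium wells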
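Using the IDH1-knockdown HT-1080 line run in the same batch and compound series as the NT line, viability after 48 h at 37 °C was determined by CellTiter-Glo luminescence and expressed as % activity.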
KB-V1 cytotox: KB-V1 MDR subline cytotoxicity; 3.4% of 400,000 active; KB-V1 MDR cells viability, CellTiter-Glo, 72 h; AID 1347076; Potency, µM (highest dose often 46.1 µM), actives largely listed as cytotoxic; note: nearly all actives have a fitted effect of over 60% in size
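Luminescent ATP read-out (CellTiter-Glo, 10 min) measures survival of drug-selected KB-V1 MDR cells after 72 h, 37 degrees C compound exposure. Medium: phenol-red-free DMEM, 10% FBS. Values from fitted concentration-response curves.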
HT1080-NT tox: kills 2HG-producing HT-1080-NT fibrosarcoma cells. HT-1080-NT fibrosarcoma viability, CellTiter-Glo ATP luminescence, 48 h. 1.6% of 360,000 active. Potency, µM (doses to about 46.1 µM), without a hit: at the highest dose activity, negative = less viability, most hits filed as cytotoxic;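 note: NT is the 2HG producing partner of a matched IDH1 knockdown line; 0% = DMSO-treated cells and -100% = media-only wells without cells; nearly all actives have a fitted effect of over 55% in size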
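Toxicity toward the 2HG-producing NT line was scored as %Activity, normalised to DMSO and no-cell wells, from CellTiter-Glo luminescence after 48 hours' treatment.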
KB-3-1 tox: KB-3-1 parental cell cytotoxicity. 1.4% of 400,000 active. Potency, µM (highest dose often 46.1 µM), usual class: cytotoxic. KB-3-1 viability, CellTiter-Glo ATP luminescence, 72 h; note: nearly all actives have a fitted effect of over 60% in size
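Multi-concentration cytotoxicity screen in KB-3-1 cells grown in DMEM lacking phenol red with 10% FBS. After 72 h at 37 °C with compound, ATP-dependent luminescence was recorded.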
TDP1 cell noCPT: qHTS for Inhibitors of human tyrosyl-DNA phosphodiesterase 1 (TDP1): qHTS in cells in absence of CPT; 15% of 420,000 active; Potency, µM (doses to about 46.2 µM), for the others: at the highest dose activity change, negative = growth inhibition, usual class: inhibitors; DT40 Tdp1-/- hTDP1 cells, no CPT, ATP luminescence, 48 h; note: nearly all actives have a fitted effect of over 55% in size
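DT40 Tdp1-/-;hTDP1 cells, no CPT (DMSO vehicle only), 400 cells/well; compounds pin-transferred; ≥48 hr, 37 °C; CellTiter-Glo 30 min RT dark, luminescence read.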
TDP1 cell CPT: growth inhibition of DT40 Tdp1-/-;hTDP1 cells with camptothecin (screen for TDP1 inhibitors). 12% of 420,000 active. Potency, µM (titrated, usually from 46.2 µM), for inactives: top-dose activity change, negative = growth inhibition, usual class: inhibitors. chicken DT40 Tdp1-/-;hTDP1 cells + 20 nM CPT, ATP luminescence, 48 h; note: nearly all actives have a fitted effect of over 55% in size
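Cell growth measured by CellTiter-Glo luminescence after a minimum 48 h, 37 C compound exposure with 20 nM CPT in Tdp1-knockout DT40 cells stably expressing hTDP1, seeded 400/well; qHTS titration format.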
The depositor's hits bear a star; ! = not active in a repeat. Calls come from the whole dose curve; as a rule, active = well fitted curve in the direction sought with a large enough effect; inconclusive = small, poorly fitted or top-dose-only effect, or another doubt; inactive = no such curve, though single readings can be large; an effect the other way counts as inactive or inconclusive. Unless noted, % is set by controls: 0 for no effect and ±100 for the full control effect; potency is the fitted concentration of half-maximal effect.

Screening COc1ccc(CCNC(=O)C2CC(=O)N(C3CCCCC3)C2)cc1OC (centres undefined) returned HT1080 IDH1KD tx 1.4%, KB-V1 cytotox inactive, HT1080-NT tox -2.0%, KB-3-1 tox inactive, TDP1 cell noCPT 0.1% and TDP1 cell CPT 16.3%.
Screening CCOC(=O)c1cccc(NC(=O)C2CCN(S(=O)(=O)c3c(C)noc3/C=C/c3ccc(C)cc3)CC2)c1 returned KB-V1 cytotox inactive, KB-3-1 tox inconclusive, TDP1 cell noCPT 11.6µM* and TDP1 cell CPT 20.6µM*.
Screening O=C(O)c1cc(-c2ccc(Cl)cc2)n(-c2ccc(F)cc2)n1 returned HT1080 IDH1KD tx 1.4%, KB-V1 cytotox inactive, HT1080-NT tox -2.9%, KB-3-1 tox inactive, TDP1 cell noCPT -6.7% and TDP1 cell CPT 18.1%.
`Cc1ccc(C(C(=O)NC(C)(C)C)N(Cc2cccnc2)C(=O)C(=O)NC2CCCCC2)o1` (centres undefined) gave HT1080 IDH1KD tx 13.0%, KB-V1 cytotox inconclusive, HT1080-NT tox 23.4%, KB-3-1 tox inactive, TDP1 cell noCPT 3.3% and TDP1 cell CPT 16.1%.
Cc1cccc2cc(COC(=O)COc3ccccc3)c(=O)[nH]c12 was read as HT1080 IDH1KD tx 4.1%, KB-V1 cytotox inactive, HT1080-NT tox 10.2%, KB-3-1 tox inactive, TDP1 cell noCPT -1.0% and TDP1 cell CPT 3.8%.
Screening Cc1cccn2c(=O)c3cc(C(=O)NC(C)c4ccccc4)c(=N)n(CCOCCO)c3nc12 (centres undefined) returned KB-V1 cytotox inactive, KB-3-1 tox inactive, TDP1 cell noCPT 25.9µM* and TDP1 cell CPT 23.1µM*.
CN(C)S(=O)(=O)c1ccc(NC(=O)CN2C(=O)NC3(CCCC3)C2=O)cc1 was read as HT1080 IDH1KD tx 16.6%, KB-V1 cytotox inactive, HT1080-NT tox 22.4%, KB-3-1 tox inactive, TDP1 cell noCPT -10.2% and TDP1 cell CPT -11.0%.
For CCCCCCCCCc1conc1C(=O)/C=C/c1oc2c(c1C)CCC(C)C2 (centres undefined) the results were HT1080 IDH1KD tx inconclusive, KB-V1 cytotox inactive, HT1080-NT tox inconclusive, KB-3-1 tox inactive, TDP1 cell noCPT 14.6µM* and TDP1 cell CPT 20.6µM*.
`CCN(c1ccccc1)S(=O)(=O)c1cc(C(=O)NCC(c2ccc(OC)cc2)N(C)C)ccc1C` (centres undefined) gave HT1080 IDH1KD tx -20.6%, KB-V1 cytotox inconclusive, HT1080-NT tox inconclusive, KB-3-1 tox inconclusive, TDP1 cell noCPT 16.4µM* and TDP1 cell CPT inconclusive.
For Cn1c(=O)[nH]c2cc3ccccc3cc21 the results were HT1080 IDH1KD tx 1.6%, KB-V1 cytotox 1.3µM*, HT1080-NT tox 12.6%, KB-3-1 tox 1.64µM*, TDP1 cell noCPT 11.6% and TDP1 cell CPT -5.4%.
Cc1ccccc1OCCNc1cc(N2CCN(CCO)CC2)ccc1[N+](=O)[O-] was read as HT1080 IDH1KD tx 14.6µM*, KB-V1 cytotox inconclusive, HT1080-NT tox inconclusive, KB-3-1 tox inactive, TDP1 cell noCPT inconclusive and TDP1 cell CPT inconclusive.
CN1CCN(c2nc(-c3ccccc3)nc(-c3ccc(F)cc3)c2C#N)CC1 was read as HT1080 IDH1KD tx 3.9%, KB-V1 cytotox inactive, HT1080-NT tox -0.5%, KB-3-1 tox inactive, TDP1 cell noCPT inconclusive and TDP1 cell CPT inconclusive.
For CCOC(=O)Cc1ccc(Nc2nc(NCc3ccccc3)nc3ccsc23)cc1 the results were HT1080 IDH1KD tx -13.3%, KB-V1 cytotox inconclusive, HT1080-NT tox -20.2%, KB-3-1 tox inconclusive, TDP1 cell noCPT 14.6µM* and TDP1 cell CPT 23.1µM*.
Screening Cc1ccc(N(CC(=O)NC(C)(C)C)C(=O)CS(=O)CC(=O)Nc2ccc3c(c2)OCO3)cc1 (centres undefined) returned HT1080 IDH1KD tx 4.8%, KB-V1 cytotox inactive, HT1080-NT tox -0.5%, KB-3-1 tox inactive, TDP1 cell noCPT -6.2% and TDP1 cell CPT -1.6%.
For COc1cc(CCN(C(C)=O)C2C(=O)Nc3ccccc3N=C2c2ccc3c(c2)OCO3)cc(OC)c1 (centres undefined) the results were HT1080 IDH1KD tx 1.8%, KB-V1 cytotox inactive, HT1080-NT tox 4.5%, KB-3-1 tox inactive, TDP1 cell noCPT -24.6% and TDP1 cell CPT -24.1%.
Screening C=C(C)COc1ccc(-c2ncncc2-c2ccc(Br)cc2)c(O)c1 returned HT1080 IDH1KD tx -27.9%, KB-V1 cytotox inactive, HT1080-NT tox inconclusive, KB-3-1 tox inactive, TDP1 cell noCPT -28.5% and TDP1 cell CPT -0.6%.
`CCOC(=O)c1cnc2nc(NCc3cccc(Br)c3)[nH]n2c1=O` gave KB-V1 cytotox inactive, KB-3-1 tox inactive, TDP1 cell noCPT -3.7% and TDP1 cell CPT -5.3%.
For CC(=O)NCc1ccc(C(=O)CCl)cc1 the results were HT1080 IDH1KD tx inconclusive, KB-V1 cytotox inactive, HT1080-NT tox -4.8%, KB-3-1 tox inactive, TDP1 cell noCPT inconclusive and TDP1 cell CPT 4.11µM*.
`COc1ccc(CNCCC(c2ccccc2)c2ccc(OC(C)C)cc2)cc1OC` (centres undefined) gave HT1080 IDH1KD tx 18.4µM*, KB-V1 cytotox inconclusive, HT1080-NT tox 20.6µM*, KB-3-1 tox inconclusive, TDP1 cell noCPT 23.1µM* and TDP1 cell CPT 23.1µM*.
`CCOC(=O)C1=C(C)NC(=O)NC1/C(C)=C/c1ccccc1` (centres undefined) gave HT1080 IDH1KD tx inconclusive, KB-V1 cytotox 20.6µM*, HT1080-NT tox -15.3%, KB-3-1 tox inactive, TDP1 cell noCPT inconclusive and TDP1 cell CPT -9.3%.
Cc1ccc(NC(=O)N2CCC3(CC2)Oc2ccccc2C(=O)N3Cc2ccc(F)cc2)cc1 was read as KB-V1 cytotox inactive, KB-3-1 tox inactive, TDP1 cell noCPT inconclusive and TDP1 cell CPT inconclusive.
For CS(=O)(=O)Nc1cccc(-c2ccc3ncnc(Nc4ccc(F)cc4)c3c2)c1 the results were TDP1 cell noCPT inconclusive and TDP1 cell CPT 18.4µM*.
OC[C@@H]1CN(Cc2cccs2)C[C@H](n2cnc3c(NCc4ccncc4)ncnc32)O1 was read as HT1080 IDH1KD tx 8.4%, KB-V1 cytotox inactive, HT1080-NT tox 24.0%, KB-3-1 tox inactive, TDP1 cell noCPT -3.8% and TDP1 cell CPT 6.7%.
`O=C(NCc1cccc(C(F)(F)F)c1)c1csc([C@H]2C[C@H](O)[C@@H](CO)O2)n1` gave HT1080 IDH1KD tx inconclusive, KB-V1 cytotox inactive, HT1080-NT tox 3.8%, KB-3-1 tox inactive, TDP1 cell noCPT -8.3% and TDP1 cell CPT -9.2%.
`CCN(CC)C(=S)SCC(=O)c1ccc(F)cc1` gave HT1080 IDH1KD tx inconclusive, KB-V1 cytotox 18.4µM*, HT1080-NT tox inconclusive, KB-3-1 tox inconclusive, TDP1 cell noCPT 4.11µM* and TDP1 cell CPT 2.91µM*.
